This note sets out measurements from PubChem BioAssay (NCI).

Compounds without any hit were thinned out: in the full panel of roughly 83,000, 20% have a hit.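 Each cell line was grown in a 96-well plate and treated with one concentration of compound for 48 hours. Values below 10 were considered active.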 Unmarked numbers belong to inactive results. Active and inactive are the calls of the source.

For the assay, the system named is SW-620 colon. Kind of assay: NCI-60 one-dose screen, 48 h (100 = growth as untreated, 0 = no growth, -100 = all killed). The following applies: 10 µM unless noted. Here is the method:
Growth inhibition of the SW-620 human tumor cell line is measured as a screen for anti-cancer activity. Cells are grown in 96 well plates and exposed to the test compound for 48 hours. Compounds are tested at a single concentration, which is 10^-5 M for most compounds. The reported endpoint is percent growth (GI% or GIPRCNT), where numbers from 0 - 100% represent growth inhibition, and numbers from -100% - 0 represent cell death. For example, a value of 40 represents 60% growth inhibition. A value of 0 means no net growth occurred over the course of the experiment. A value of -40 indicates 40% of cells at the beginning of the experiment died by the end of the experiment. A value of -100 means all cells are dead at the end of the experiment.
NCI-60 Human Tumor Cell Lines Screen was performed using the standard one-dose NCI protocol, which is described in more detail at https://dtp.cancer.gov/discovery_development/nci-60/default.htm.
Compounds with GIPRCNT values below 10 were considered active. Activity score was based on GIPRCNT using the following formula: […]
Score is 0 for GIPRCNT values of 100 or above, 50 for GIPRCNT values of 0, and 100 for GIPRCNT values of -100.
In the case of `C#Cc1cccc(NC(=O)C2CCCCN2C(=O)CCl)c1` (stereo not given), the growth is -59.9% [8.25 µM] (active).

Take `CC(C)NS(=O)(=O)/N=C1\NC(=O)NC1=C(Cl)Cl`: the growth was 103%. Turning to `C/C(=N\Nc1ccccc1)c1ccc(NC2=CC(=O)c3ccccc3C2=O)cc1`, the growth is 48.4%. The same measure for `O=C(NNc1nc2cc(F)ccc2n2c(CN3CCOCC3)ccc12)c1ccccc1`: -1.14% (active). The same measure for `O=C(CN1C(=O)S/C(=C\C(Cl)=C\c2ccccc2)C1=O)NC1CCS(=O)(=O)C1` (stereo not given): 22.6%; for `CCCCO[C@@H]1C=C2[C@H]3CC(C)(C)C(=O)C[C@]3(C(=O)O[C@@H]3O[C@H](CO[C@@H]4O[C@H](CO)[C@@H](OC5OC(C)C(O)C(O)C5O)[C@H](O)[C@H]4O)[C@@H](O)[C@H](O)[C@H]3O)CC[C@@]2(C)[C@]2(C)CC[C@H]3C(C)(C)C(=O)CC[C@]3(C)[C@@H]12` (stereo not given in full): 67.5%. In the case of `[N-]=[N+]=NCC1OC(n2cnc3c(NC(=O)Nc4ccccc4)ncnc32)C2OC(=O)CC12` (stereo not given) it was 105%; in that of `CN1C(=O)/C(=C/c2ccc(C(=O)Nc3ncc(Cc4cccc(C(F)(F)F)c4)s3)cc2)SC1=S`, 38.2%; in that of `O=C(Nc1cccnc1Nc1ccccc1)c1cn(Cc2cccc(Oc3ccccc3)c2)nn1`, 42.4%. `O=C(Oc1ccc2c(c1)sc1nc(-c3ccccc3)[nH]c(=O)c12)C(F)(F)F`: the growth is 18.4%. For the compound `CC(=O)N1N=C(c2ccc(Nc3nc(Nc4ccc(F)cc4)nc(Nc4ccc(F)cc4)n3)cc2)CC1c1ccc(N(C)C)cc1` (stereo not given), the growth was 63.7%. Take `Nc1ccc(-c2ccncc2)cc1NC(=O)N1CCCC1`: the growth was 98.2%. As to `COc1ccc2c(O)c(/C=C3\N=Nc4ncccc43)oc2c1C[C@@H]1CCNC[C@H]1F`, the growth is -6.3% (active).

`COc1ccc(-c2nc3ccc(C)cc3c3c2c(=O)n(C)c(=O)n3C)cc1OC`: the growth was 103%. Turning to `COc1ccc2c(c1)CC[C@@H]1[C@@H]2CC[C@]2(C)c3c(cc(C#N)c4c3sc3ccccc34)C[C@@H]12`, the growth is 99.5%. In the case of `N#Cc1ccc(/C=C/c2cn(-c3ccccc3)nc2-c2cccc([N+](=O)[O-])c2)cc1`, the growth was 57.1%.

Consider `COc1ccc(-c2nc(SCC(=O)Nc3nc4ccc(C)cc4s3)[nH]c(=O)c2C#N)cc1OC`, for which the growth is 96.2%. For the compound `CCN(CC)CCOc1ccc(/C(=C(\C)Cc2ccc(OC)cc2)c2ccc(OC(=O)NCc3ccccc3)cc2)cc1`, the growth was 57.6%. As to `COc1ccc(-c2cc(-c3cc(OC)ccc3OC)nc(SCC(C)=O)c2C#N)cc1`, the growth was 92.1%. On to `COc1cc(Cc2cc(OC)c(O)c(OC)c2)cc(OC)c1O`, for which the growth is 41.4%. The same measure for `COc1ccc(N/N=C/c2cn(-c3ccc(C(=O)O)cc3)nc2-c2cc3ccccc3oc2=O)cc1`: 52.9%. In the case of `COc1ccc(C2CC(n3ccnc3)c3cc(OC)c(OC)c(OC)c32)cc1O` (stereo not given) it was 62.5%; in that of `O=[N+]([O-])c1ccccc1Nc1ccc2ccccc2c1`, 83.8%.

As to `C=C(C)[C@@H]1CC[C@]2(C(=O)Nc3ccccn3)CC[C@]3(C)[C@H](CC[C@@H]4[C@@]5(C)CCCNC(C)(C)[C@@H]5CC[C@]43C)[C@@H]12`, the growth was -31.7% (active). As for `CC(O)CNC(Cc1ccccc1)c1ccc2c(c1)OCO2` (stereo not given), the growth is 92.8%. Regarding `CCN(CC)CCOc1ccc2ccc(=O)oc2c1`, the growth was 101%. As to `COc1ccc(-c2cc(-c3cn(-c4cccc(Cl)c4)nc3-c3ccc(OC)cc3)on2)cc1`, the growth was 106%. On to `CN(C)CCCC1(c2ccc(F)cc2)OCc2cc(-c3csc4ccccc34)ccc21` (stereo not given), for which the growth was -82.4% (active). In the case of `CNC(=O)c1cc(Oc2ccc3c(c2)sc2nc(-c4ccc(Cl)c(C(F)(F)F)c4)cn23)ccn1` it was 68.6%; in that of `c1ccc(Cn2cc3c(c2-c2ccccc2)CCc2cnoc2-3)cc1`, 24.1%. Turning to `CNCCCNc1nc2ccccc2c2c(=O)c3cc(Cl)ccc3sc12`, the growth is -87% (active).

`Fc1cc2[nH]ncc2c2c3c(c(-c4cn[nH]c4C(F)(F)F)nc12)CCCC3`: the growth was 4.23% (active). In the case of `Cc1sc2nc(NCCN)[nH]c(=O)c2c1C` it was 95.5%; in that of `N=C(N)c1ccc(OCCSCCOc2ccc(C(=N)N)cc2)cc1`, 87.6%; in that of `O=S(=O)(N=C1C(Cl)=C(Cl)C(=NS(=O)(=O)c2ccccc2)C(Cl)=C1Cl)c1ccccc1`, 39.7%.

On to `CCOC(=O)c1cnn(CC(C)O)c1NC(=O)NCc1ccccc1C(F)(F)F` (stereo not given), for which the growth is 105%. `C[C@@H]1NC(=O)[C@H](Cc2ccccc2)N(Cc2cccnc2)C1=O`: the growth was 97.2%. In the case of `O=C(/C=C/C12c3ccccc3C(c3ccccc31)C1C(=O)NC(=O)C12)c1ccco1` (stereo not given) it was 27.4%; in that of `O=C(Nc1ccccc1O)c1ccc(CNc2ccnc(C(F)(F)F)c2)cc1`, 72.8%.

Take `Cc1cccc(N2C(=O)/C(=C/C(Cl)=C/c3ccc([N+](=O)[O-])cc3)SC2=S)c1C`: the growth is 0.401% (active).
